From PubChem
NPC1 prom act – activators of NPC1 promoter; Huh7 NPC1 promoter luciferase reporter, 24 h; Potency, µM (doses to about 9.22 µM), usual class: activators; 2.4% of 320,000 active; also: nearly all actives have a fitted effect of over 60% in size
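NPC1 promoter–luciferase Huh7 cells; 24 h compound; luminescence.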
Rab9 prom act – Rab9 promoter activation; Huh7 Rab9 promoter-luciferase reporter, luminescence, 24 h; Potency, µM (highest dose often 9.22 µM), most hits filed as activators; 2.8% of 320,000 active; AID 485297; also: nearly all actives have a fitted effect of over 60% in size
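Stable Rab9-luc Huh7, 1500 cells/well, 2 h settle; cmpd in DMSO, 24 h, 37 °C/5% CO2; luciferase reagent 10 min RT; luminescence.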
SMN2 splice up – enhancers of SMN2 splice variant expression; HEK293 SMN2-luciferase splicing reporter, luminescence, 30-36 h; Potency, µM (highest dose often 46.1 µM), usual class: activators; 2.8% of 210,000 active; AID 1458; also: nearly all actives have a fitted effect of over 55% in size
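HEK293 cells carry an SMN2 minigene-luciferase reporter in which exon 7 inclusion puts luciferase in frame. Cells were seeded at 2000 cells/well, attached for 10-12 hours, then exposed to compounds for 30-36 hours at 37C before ONE-Glo luminescence.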
Luc counter – counter-screen: inhibitors of Kinase-Glo firefly luciferase; AID 1379; Kinase-Glo luciferase, ATP luminescence, 8 min; Q27757; Potency, µM (series often up to 38.3 µM), actives largely listed as inhibitors; 0.28% of 200,000 active; also: nearly all actives have a fitted effect of over 60% in size
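Luminescence was the read-out, taken after 8-minute incubation at ambient temperature. Luciferase turned over luciferin with 10 uM ATP in imidazole pH 7.2 buffer containing KCl, MgCl2, Tween 20 and BSA.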
FLuc counter – inhibits or activates purified firefly luciferase, miR-21 counter-screen | P08659 | purified FLuc, Km substrates, luminescence inhibition | Potency, µM (highest dose often 57.5 µM), usual class: inhibitors | 6.9% of 360,000 active | AID 588342; also: nearly all actives have a fitted effect of over 55% in size
Target sequence (P08659 whole entry, looked up): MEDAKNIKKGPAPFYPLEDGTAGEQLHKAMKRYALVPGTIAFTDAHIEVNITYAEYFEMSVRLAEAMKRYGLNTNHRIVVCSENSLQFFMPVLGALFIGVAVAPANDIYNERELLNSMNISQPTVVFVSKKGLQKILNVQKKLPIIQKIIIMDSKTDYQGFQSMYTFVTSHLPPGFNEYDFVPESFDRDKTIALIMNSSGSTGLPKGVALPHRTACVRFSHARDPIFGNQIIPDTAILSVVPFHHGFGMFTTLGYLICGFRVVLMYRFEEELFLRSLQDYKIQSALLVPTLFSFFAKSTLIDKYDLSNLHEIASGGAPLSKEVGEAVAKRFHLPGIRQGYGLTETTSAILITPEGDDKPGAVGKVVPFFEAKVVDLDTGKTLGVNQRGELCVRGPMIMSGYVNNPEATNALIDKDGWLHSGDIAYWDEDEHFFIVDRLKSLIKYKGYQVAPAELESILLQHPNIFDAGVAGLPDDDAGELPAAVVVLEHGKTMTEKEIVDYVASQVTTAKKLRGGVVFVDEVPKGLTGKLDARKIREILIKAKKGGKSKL
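Purified P. pyralis luciferase, 10 nM final, with Km-level 10 uM D-luciferin and 10 uM ATP in 50 mM Tris acetate pH 7.5, 10 mM Mg acetate, 0.01% Tween-20, 0.05% BSA; 6-point qHTS titration about 60 µM downward; luminescence read.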
ELG1 genotoxic – genotoxicity induction in ELG1-luciferase HEK293T cells | HEK293T ELG1-luciferase reporter, luminescence, 16 h | Potency, µM (highest dose often 46 µM), usual class: activators | 1.3% of 330,000 active | AID 504466; also: nearly all actives have a fitted effect of over 60% in size
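DMSO vehicle served as control against compound-treated ELG1-luciferase HEK293T cells; exposure lasted 16 hr at 37 °C and 5% CO2, followed by ONE-Glo luminescence detection after 30 min.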
Of the large screens only hits and unclear results are named; the others gave an inactive call. A selection: hits, their analogues and other compounds. The true share with any hit is near 7.3%. Calls follow the shape of the dose curve; as a rule, active = well fitted curve in the direction sought with a large enough effect; inconclusive = small, poorly fitted or top-dose-only effect, or another doubt; inactive = no such curve, though single readings can be large; an effect the other way counts as inactive or inconclusive.

CC1CCCCN1C(=O)CSc1nnc(-c2ccccc2O)o1 (stereo unspecified)	NPC1 prom act 2.8µM, Rab9 prom act 3.5µM, FLuc counter 21µM, ELG1 genotoxic 5.2µM (no result: SMN2 splice up, Luc counter)
O=C(/C=C/c1ccc(O)c(O)c1)NC(=O)c1ccccc1O	NPC1 prom act inconclusive, SMN2 splice up 32µM, FLuc counter 9.5µM, ELG1 genotoxic inconclusive
CCCc1nc2ccc(NC(=O)c3ccco3)cc2c(=O)n1Cc1ccc(Cl)cc1	none
COc1ccc(NC(=O)CSc2nnc(NC(=O)c3ccco3)s2)cc1	SMN2 splice up inconclusive, FLuc counter 15.1µM
COc1ccc2c(=O)cc(-c3ccc(O)cc3)oc2c1	none (no result: NPC1 prom act, Rab9 prom act, SMN2 splice up, FLuc counter, ELG1 genotoxic)
CCSc1nnc(NC(=O)c2csc(C)c2)s1	NPC1 prom act 2.82µM, Rab9 prom act 2.24µM, SMN2 splice up 14.1µM, ELG1 genotoxic inconclusive
Cc1ccc(NC(=O)c2cc3cccc([N+](=O)[O-])c3[nH]2)cc1	NPC1 prom act 3.2µM, Rab9 prom act 1.3µM, FLuc counter 2.4µM, ELG1 genotoxic inconclusive (no result: SMN2 splice up, Luc counter)
Cc1cc(OCc2cc(C(=O)N(C)CC3CCOCC3)no2)cc(C)c1Cl	FLuc counter inconclusive (no result: SMN2 splice up, Luc counter)
CCC(C)c1ccccc1NC(=O)c1cc2cccc([N+](=O)[O-])c2[nH]1 (stereo unspecified)	FLuc counter inconclusive (no result: SMN2 splice up, Luc counter)
COc1cccc(NC(=O)c2ccccc2F)c1	NPC1 prom act 4µM, Rab9 prom act 3.5µM, FLuc counter 6µM, ELG1 genotoxic 4.6µM (no result: SMN2 splice up, Luc counter)
C[n+]1ccc(/C=C/c2ccccc2O)c2ccccc21	none
Cc1nn(-c2ccccc2)c(N)c1N=Nc1ccc(Cl)cc1	NPC1 prom act 2.51µM, Rab9 prom act 2µM, SMN2 splice up 22.4µM, FLuc counter 8.49µM, ELG1 genotoxic inconclusive
Cc1ccc(Nc2ncnc3onc(C)c23)cc1Cl	none (no result: NPC1 prom act, Rab9 prom act, SMN2 splice up, Luc counter, ELG1 genotoxic)
O=C(COc1ccc(Br)cc1Cl)NC(=S)N1CCc2ccccc21	SMN2 splice up inconclusive, FLuc counter inconclusive
Cc1ccc(Nc2nnc(-c3ccc(C)c(S(=O)(=O)N4CCN(C)CC4)c3)c3ccccc23)c(C)c1	none (no result: NPC1 prom act, Rab9 prom act, Luc counter, ELG1 genotoxic)
O=C(Nc1cccc([N+](=O)[O-])c1)Nc1ccc2c(c1)OCCO2	NPC1 prom act inconclusive, Rab9 prom act 1.8µM, SMN2 splice up 11µM, FLuc counter 2.7µM, ELG1 genotoxic inconclusive
COc1ccc(NC(=O)c2onc(C)c2Cl)cc1OC	FLuc counter inconclusive
COc1cccc(OCc2nnc(-c3cccs3)o2)c1	FLuc counter inconclusive
Cc1cccc(CCNC(=O)c2cnc3c(C)cccn3c2=O)c1	FLuc counter 4.3µM (no result: NPC1 prom act, Rab9 prom act, SMN2 splice up, Luc counter, ELG1 genotoxic)
CN(C)c1ccc(C=Nc2cnn(C)c2C(N)=O)cc1	FLuc counter 4.8µM, ELG1 genotoxic inconclusive (no result: SMN2 splice up)
Cc1cc(C)c2nc(C)cc(N/N=C/c3ccc(O)cc3)c2c1	FLuc counter 13µM, ELG1 genotoxic inconclusive (no result: SMN2 splice up, Luc counter)
CCN(CC)c1ccc(/C=N/NC(=O)c2ccc([N+](=O)[O-])cc2)cc1	none (no result: SMN2 splice up, Luc counter)
COc1ccc(C(C(=O)Nc2ccc(C(C)C)cc2)N(C)C(=O)Cc2cccs2)cc1 (stereo unspecified)	none (no result: NPC1 prom act, Rab9 prom act, Luc counter, ELG1 genotoxic)
COc1cccc(NC(=O)c2ccccc2Br)c1	NPC1 prom act 4µM, Rab9 prom act 3.5µM, FLuc counter 15µM, ELG1 genotoxic inconclusive (no result: SMN2 splice up, Luc counter)
CC1(C)Cc2c(sc3nc(-c4cc5ccccc5o4)n(N)c(=O)c23)CO1	NPC1 prom act 3.16µM, Rab9 prom act 2.82µM, SMN2 splice up 11.2µM, FLuc counter 6.01µM
Cc1ccc(NC(=O)C2C3CCCCC32)cc1[N+](=O)[O-] (stereo unspecified)	NPC1 prom act inconclusive, Rab9 prom act inconclusive, FLuc counter 12µM, ELG1 genotoxic inconclusive (no result: SMN2 splice up, Luc counter)
COc1cccc(NC(=O)c2c(F)cccc2F)c1	Rab9 prom act inconclusive, FLuc counter inconclusive, ELG1 genotoxic 10µM (no result: SMN2 splice up, Luc counter)
COc1ccc(C(=O)Nc2nc(C)c(C(=O)N(C)C)s2)cc1OC	SMN2 splice up inconclusive, FLuc counter 13µM, ELG1 genotoxic inconclusive
NC(=O)C1CCN(C(=O)CN2C(=O)c3ccccc3S2(=O)=O)CC1	none
CCc1ccc(C2C(C(=O)Nc3ccccc3OC)=C(C)Nc3c(C(=O)Nc4ccc(C)cc4)cnn32)cc1 (stereo unspecified)	none (no result: NPC1 prom act, Rab9 prom act, SMN2 splice up, Luc counter, ELG1 genotoxic)
Cc1cc(C)nc(NC(=O)NC(=O)c2ccccc2)n1	none (no result: SMN2 splice up, Luc counter)
Cc1ccccc1-c1nc(CN2CCC(C(=O)NCc3ccc(F)cc3)CC2)c(C)o1	none (no result: NPC1 prom act, Rab9 prom act, Luc counter, ELG1 genotoxic)
COc1cccc(-c2nc(-c3ccccn3)no2)c1	NPC1 prom act inconclusive, Rab9 prom act 0.112µM, Luc counter 7.94µM, FLuc counter 0.338µM
CCCCC[C@H](O)/C=C/C=C\C/C=C\C=C\[C@@H](O)CCCC(=O)O	none (no result: NPC1 prom act, Rab9 prom act, FLuc counter, ELG1 genotoxic)
